The values below come from PubChem BioAssay (NCATS).

The target in test [1] is Lysosomal acid glucosylceramidase (Homo sapiens) (UniProt P04062). The test is described as follows: Glucocerebrosidase-p2 (AID 348; in the data active = potency below about 10 µM; also: potency is read from the fitted curve at half-maximal effect). The settings on record: purified GBA, blue fluorogenic substrate, 40 min. The method in brief: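 Compounds titrated from 0.6 nM upwards against 0.2 nM enzyme in pH 5.9 citric acid/KH2PO4, taurocholate, tween-20; blue fluorogenic substrate 80 uM, 40 min room temperature, stopped and read Ex 365/Em 440 for AC50.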
Sequence of Lysosomal acid glucosylceramidase (Homo sapiens) (P04062 whole entry, looked up): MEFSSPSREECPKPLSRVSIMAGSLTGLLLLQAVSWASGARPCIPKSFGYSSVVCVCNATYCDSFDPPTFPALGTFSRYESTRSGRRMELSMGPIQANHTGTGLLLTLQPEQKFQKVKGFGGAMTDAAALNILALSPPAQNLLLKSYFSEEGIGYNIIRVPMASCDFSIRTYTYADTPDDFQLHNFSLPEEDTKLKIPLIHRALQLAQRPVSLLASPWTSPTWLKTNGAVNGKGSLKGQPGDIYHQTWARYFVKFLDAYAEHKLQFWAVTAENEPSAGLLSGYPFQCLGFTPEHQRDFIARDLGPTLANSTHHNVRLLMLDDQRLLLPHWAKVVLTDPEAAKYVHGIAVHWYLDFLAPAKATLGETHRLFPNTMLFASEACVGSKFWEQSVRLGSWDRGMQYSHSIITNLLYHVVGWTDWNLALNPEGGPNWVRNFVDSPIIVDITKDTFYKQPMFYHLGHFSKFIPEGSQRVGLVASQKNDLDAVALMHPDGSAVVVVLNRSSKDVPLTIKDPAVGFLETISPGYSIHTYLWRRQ

A short description of test [2]: AP1 Signaling Pathway (AID 357; active = well fitted curve in either direction with a large enough effect, not every such curve was filed as active;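 also: ME-180 reporter cells stimulated with EGF at its EC50 level; % is scaled to controls: 0 for no effect and ±100 for the full control effect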). The settings on record: ME-180 AP-1-bla reporter, EGF-induced, beta-lactamase ratio, 5 h; at 7.69 µM (top of the series) unless noted. The method in brief:
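Titration-series screen for positive or negative modulators of EC50 EGF-induced signaling in ME-180 cells carrying an AP-1-driven beta-lactamase reporter. After 5 hours at 37 degrees Celsius, CCF4 460nm/530nm emission ratio gave %Activity; AC50 values derived.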

The target of test [3] is Cytochrome P450 1A2 (Homo sapiens) (UniProt P05177). Briefly: p450-cyp1a2 (AID 410; calls by dose curve; also: potency is read from the fitted curve at half-maximal effect). Summed up: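 20nM CYP1A2 with 100uM Luciferin-ME (at Km) in 100mM KPO4; compound preincubated 10 min, NADPH regeneration added, 60 min at room temperature. Luciferin quantified by luminescence after detection reagent; normalized to 57 uM furafylline.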
Sequence of Cytochrome P450 1A2 (Homo sapiens) (P05177 whole entry, looked up): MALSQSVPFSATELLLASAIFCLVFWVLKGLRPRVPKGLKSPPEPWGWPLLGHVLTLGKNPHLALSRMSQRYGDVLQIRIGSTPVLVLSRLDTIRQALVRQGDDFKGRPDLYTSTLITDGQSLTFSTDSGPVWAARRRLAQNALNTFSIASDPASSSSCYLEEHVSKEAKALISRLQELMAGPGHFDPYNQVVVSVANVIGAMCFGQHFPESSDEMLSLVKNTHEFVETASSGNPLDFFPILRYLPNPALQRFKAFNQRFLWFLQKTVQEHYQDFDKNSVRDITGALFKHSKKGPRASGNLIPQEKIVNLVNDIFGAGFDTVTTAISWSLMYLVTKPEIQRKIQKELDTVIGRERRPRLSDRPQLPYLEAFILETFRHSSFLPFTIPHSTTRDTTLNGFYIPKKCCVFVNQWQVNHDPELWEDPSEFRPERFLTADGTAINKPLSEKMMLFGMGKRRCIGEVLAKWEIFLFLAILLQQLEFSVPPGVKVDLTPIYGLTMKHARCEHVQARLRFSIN
Test [4] is described as follows: NFAT Signaling Pathway (AID 444; active = well fitted curve in either direction with a large enough effect, not every such curve was filed as active;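 also: carbachol stimulus at about its EC50 of 1 µM final; % is scaled to controls: 0 for no effect and ±100 for the full control effect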). The settings on record: Jurkat NFAT-bla M1, carbachol, beta-lactamase ratio, 5 h; at 7.69 µM (top of the series) unless noted. Summed up:
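Jurkat cells carrying an NFAT-driven β-lactamase reporter and co-transfected muscarinic M1 receptor were treated with compound plus carbachol (1 uM final, an EC50 level) for 5 h at 37 °C. CCF4 loading followed for 1 h at RT; 460/530 nm ratio gave %activity.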

Test [5] is described as follows: Stat Signaling Pathway (AID 446; active = well fitted curve in either direction with a large enough effect, not every such curve was filed as active;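 also: ME-180 cervical cancer cells given 40 pM IL-6 alongside compound; SIE-controlled beta-lactamase reporter measured as 460/530 nm FRET emission ratio; % is scaled to controls: 0 for no effect and ±100 for the full control effect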). The settings on record: ME-180 (cervical carcinoma) SIE beta-lactamase reporter, IL-6 stimulated, 5 h; at 7.69 µM (top of the series) unless noted. Summed up:
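ME-180 SIE-bla cells; overnight plating; cpd + IL-6 40 pM, 5 h, 37 C; LiveBLAzer 2.5 h RT; 460/530 nm emission ratio. Normalized to 300 pM IL-6 and 125 nM JAK inhibitor controls.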

The target in test [6] is Glucocorticoid receptor (Homo sapiens) (UniProt P04150). The test is described as follows: GR-GFP Redistribution (AID 450;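 active = compounds whose dose series gives a full or clear partial fitted curve of increased nuclear translocation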; also: potency is read from the fitted curve at half-maximal effect). Conditions: U2OS GR-GFP nuclear translocation, laser cytometry, 2 h.
Sequence of Glucocorticoid receptor (Homo sapiens) (P04150 whole entry, looked up, the tested form may be a part): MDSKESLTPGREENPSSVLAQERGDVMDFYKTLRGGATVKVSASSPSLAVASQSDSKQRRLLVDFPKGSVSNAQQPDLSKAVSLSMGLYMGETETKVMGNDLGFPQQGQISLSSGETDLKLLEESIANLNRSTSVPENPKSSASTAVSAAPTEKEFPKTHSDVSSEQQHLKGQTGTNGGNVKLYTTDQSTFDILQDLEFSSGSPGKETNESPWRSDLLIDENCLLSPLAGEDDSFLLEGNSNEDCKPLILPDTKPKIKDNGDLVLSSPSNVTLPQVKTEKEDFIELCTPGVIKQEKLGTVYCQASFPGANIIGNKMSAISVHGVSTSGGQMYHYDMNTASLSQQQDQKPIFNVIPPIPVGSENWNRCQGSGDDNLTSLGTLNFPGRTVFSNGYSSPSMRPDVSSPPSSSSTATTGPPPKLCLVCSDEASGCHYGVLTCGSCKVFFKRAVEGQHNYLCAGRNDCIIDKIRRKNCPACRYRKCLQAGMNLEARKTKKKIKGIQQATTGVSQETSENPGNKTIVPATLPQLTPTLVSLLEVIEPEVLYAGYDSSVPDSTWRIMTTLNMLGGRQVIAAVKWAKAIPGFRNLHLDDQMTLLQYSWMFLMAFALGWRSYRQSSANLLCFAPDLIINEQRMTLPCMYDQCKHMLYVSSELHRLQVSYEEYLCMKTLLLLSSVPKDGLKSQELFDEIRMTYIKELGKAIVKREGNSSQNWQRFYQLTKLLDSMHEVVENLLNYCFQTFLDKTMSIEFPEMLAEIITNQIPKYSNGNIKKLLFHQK
Test [7] has the same target. Briefly: GR-EFC Redistribution (AID 451; calls by dose curve; also: potency is read from the fitted curve at half-maximal effect). Conditions: CHO-K1 GR-EFC translocation, beta-gal luminescence, 2 h. Summed up: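 CHO-K1 cells stably expressing nuclear-localized β-gal enzyme acceptor and GR fused C-terminally to the enzyme donor fragment; ligand-driven nuclear translocation restores β-gal by complementation. Compounds titrated up to 46 uM final, 2 h at 37 °C; luminescence read.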

Test [8] addresses Mitogen-activated protein kinase 10 (Mus musculus) (UniProt Q61831). The test is described as follows: JNK3 AlphaScreen Assay (AID 530; active = well fitted curve in either direction with a large enough effect, not every such curve was filed as active;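 also: kinase came from lysate of stimulated human HepG2 cells; signal reports phosphorylation of biotinylated GST-cJun 1-79 at Ser73 with 10 µM ATP; % is scaled to controls: 0 for no effect and ±100 for the full control effect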). The method in brief: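 Inhibitors reduce antibody binding to phosphorylated biotin-cJun, lowering AlphaScreen luminescence. Lysates from HepG2 cells pre-activated by IL-1beta plus TNF-alpha supplied JNK3; compounds were titrated.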
(In general: Bead proximity is the source of the signal in Alpha formats.)

The target of test [9] is Cytochrome P450 3A4 (Homo sapiens) (UniProt P08684). Briefly: qHTS Assay for Activators of Cytochrome P450 3A4 (AID 885). Also: nearly all actives have a fitted effect of over 65% in size. Summed up: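 20nM CYP3A4 + 25uM Luciferin-PPXE (=KM), 200mM KPO4; cpd 10 min RT; NADPH regen, 60 min RT; stop w/ detection buffer, 20 min; luminescence. Normalized to 57 uM ketoconazole.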
Sequence of Cytochrome P450 3A4 (Homo sapiens) (P08684 whole entry, looked up): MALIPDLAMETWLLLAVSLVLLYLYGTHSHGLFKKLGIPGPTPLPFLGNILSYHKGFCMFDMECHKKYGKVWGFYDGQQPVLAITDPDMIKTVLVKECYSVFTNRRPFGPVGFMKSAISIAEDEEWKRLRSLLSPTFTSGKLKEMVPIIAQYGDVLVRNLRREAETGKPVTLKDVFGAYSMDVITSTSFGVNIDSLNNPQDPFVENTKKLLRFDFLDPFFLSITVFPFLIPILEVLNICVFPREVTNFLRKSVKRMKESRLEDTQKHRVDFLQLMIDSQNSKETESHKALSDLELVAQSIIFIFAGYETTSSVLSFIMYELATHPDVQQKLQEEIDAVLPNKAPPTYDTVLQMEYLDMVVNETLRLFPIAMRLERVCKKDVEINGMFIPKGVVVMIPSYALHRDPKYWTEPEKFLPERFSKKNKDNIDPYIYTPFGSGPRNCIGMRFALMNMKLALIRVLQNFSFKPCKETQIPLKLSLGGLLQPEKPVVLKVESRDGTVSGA
Background: In qHTS, concentration-response curves come from the screen itself.

Test [10] in a line: qHTS Assay for Lipid Storage Modulators (AID 1519; calls by dose curve). Conditions: Drosophila S3 cells, BODIPY lipid droplet/cell ratio, laser cytometry, cells loaded with oleic acid; for activity change, negative = inhibition: at 57.5 µM (top of the series). Summed up:
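Cells seeded at 5,000 per well were treated with compounds over a concentration series and loaded with oleic acid (400 uM, as added). Lipid droplet fluorescence (488 nm excitation, 500-530 nm channel) was read by laser-scanning cytometry and normalized to 20 uM Triacsin C.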

For test [11], the target named is Dual specificity protein kinase CLK4 (Homo sapiens) (UniProt Q9HAZ1). The test is described as follows: qHTS Assay for Inhibitors of CDC-like Kinase 4 (Kinase-Glo Assay) (AID 1770). Also: nearly all actives have a fitted effect of over 65% in size. Also: potency is read from the fitted curve at half-maximal effect. The method in brief:
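Luminescent ATP-depletion read-out (Kinase-Glo) after 4.5 h room-temperature reaction of Clk4 (25 nM final) with RS peptide (100 uM) and ATP (1 uM), pH 7.5 Tris buffer with MgCl2 and DTT.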

For test [12] the target is unchanged. The test is described as follows: qHTS Assay for Inhibitors of CDC-like Kinase 4 (ADP-Glo Assay) (AID 1771). Also: nearly all actives have a fitted effect of over 70% in size. Also: potency is read from the fitted curve at half-maximal effect. The method in brief:
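25 nM Clk4 with 100 uM RS repeat peptide and 1 uM ATP (final) in buffer with 2 mM MgCl2, 0.5 mM EGTA, 2.5 mM DTT, 0.01% Triton X-100; 1 h at room temperature; ADP-Glo luminescence for ADP formed.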

Test [13] has as its target Ubiquitin carboxyl-terminal hydrolase 1 (Homo sapiens) (UniProt O94782). The test is described as follows: Inhibitors of USP1/UAF1: Pilot qHTS (AID 504865).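 Also: rhodamine fluorescence freed from ubiquitin-rhodamine substrate followed over time; top concentration of the series differs between compounds; % is scaled to controls: 0 for no effect and ±100 for the full control effect; nearly all actives have a fitted effect of over 35% in size.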 Summed up:
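Deubiquitinase activity followed as kinetic rhodamine fluorescence release from 150 nM Ub-Rho. 1 nM USP1/UAF1 with compound, after 15 min room-temperature preincubation, in HEPES pH 7.8 buffer containing TCEP, EDTA, BSA and Tween-20.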

The nature of test [14]: Primary qHTS for small molecule stabilizers of the endoplasmic reticulum resident proteome: Secreted ER Calcium Modulated Protein (SERCaMP) assay (AID 1508630). Also: % is scaled to controls: 0 for no effect and ±100 for the full control effect. The method in brief:
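GLuc-SERCaMP-expressing SH-SY5Y cells, pretreated 16 h with compound, are challenged with thapsigargin to empty ER calcium stores; after 4 h, coelenterazine is added directly to the medium and luminescence is imaged.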

Test [15] deals with Dual specificity protein kinase CLK4 (Homo sapiens) (UniProt Q9HAZ1). The test is described as follows: qHTS Assay for Inhibitors of CDC-like Kinase 4 (ADP-FP Assay) (AID 1795).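 Also: recombinant human CLK4 phosphorylating RS repeat peptide at 1 µM ATP; % is scaled to controls: 0 for no effect and ±100 for the full control effect; nearly all actives have a fitted effect of over 60% in size.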 The method in brief: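 Kinase activity was measured as ADP production using Transcreener orange tracer (4 nM) and ADP antibody (1 ug/mL) fluorescence polarization, with ADP calculated from a calibration curve. The 1 h reaction contained 6.25 nM Clk4, 1 uM ATP and 100 uM RS peptide at pH 7.5 with Mg2+.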
Sequence of Dual specificity protein kinase CLK4 (Homo sapiens) (Q9HAZ1 whole entry, looked up): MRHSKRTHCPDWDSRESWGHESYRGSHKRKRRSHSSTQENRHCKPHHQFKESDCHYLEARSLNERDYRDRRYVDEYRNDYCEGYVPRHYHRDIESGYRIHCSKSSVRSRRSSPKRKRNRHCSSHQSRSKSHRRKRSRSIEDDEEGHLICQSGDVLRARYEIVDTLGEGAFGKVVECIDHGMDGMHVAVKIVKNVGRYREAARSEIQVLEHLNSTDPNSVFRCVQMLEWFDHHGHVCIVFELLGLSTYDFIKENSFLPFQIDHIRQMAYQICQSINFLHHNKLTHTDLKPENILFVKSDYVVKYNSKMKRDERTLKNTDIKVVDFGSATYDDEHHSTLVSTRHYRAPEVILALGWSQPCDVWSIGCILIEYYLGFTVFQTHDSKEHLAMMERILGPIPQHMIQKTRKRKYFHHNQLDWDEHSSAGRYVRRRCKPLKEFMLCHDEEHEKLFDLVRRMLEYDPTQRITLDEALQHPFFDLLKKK

Test [16] addresses 3',5'-cyclic-AMP phosphodiesterase 4B (Homo sapiens) (UniProt Q07343). The test is described as follows: qHTS Assay for Inhibitors of PDE-IV (AID 607; active = well fitted activation curve with a large enough effect in the main read-out, with a control signal flat, not every such curve was filed as active; also: % of control where 0% means no effect). The method in brief:
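ACTOne HEK293 cells carry a modified cAMP-gated CNG channel and express endogenous PDE4; plated 1000 cells/well, compounds up to 22.9 uM final. Membrane-potential dye fluorescence (ex 535/em 590) was read; parental cells received 10 uM forskolin + 100 uM RO 20-1724.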

Test [17] has as its target Cytochrome P450 2C9 (Homo sapiens) (UniProt P11712). The test is described as follows: qHTS Assay for Inhibitors and Substrates of Cytochrome P450 2C9 (AID 883). Also: potency is read from the fitted curve at half-maximal effect; nearly all actives have a fitted effect of over 60% in size. The method in brief:
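Human CYP2C9 (10nM) hydroxylated Luciferin-H (100uM, at its KM) to luciferin in 25mM KPO4. Compound was preincubated 10 min at 37C, then NADPH regeneration started a 60 min reaction at 37C. Luminescence was read after detection reagent, normalized to 57uM sulphaphenazole.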

For test [18], the target named is Cytochrome P450 3A4 (Homo sapiens) (UniProt P08684). Briefly: qHTS Assay for Inhibitors and Substrates of Cytochrome P450 3A4 (AID 884). Also: potency is read from the fitted curve at half-maximal effect; nearly all actives have a fitted effect of over 50% in size. Summed up: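 20 nM human CYP3A4 with 25 uM Luciferin-PPXE (at KM) in 200 mM KPO4, preincubated 10 min with compound; NADPH regeneration started a 60 min RT reaction. Luciferin detected by luminescence, normalized to 57 uM ketoconazole as full inhibition.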

Test [19] has as its target Cytochrome P450 2C19 (Homo sapiens) (UniProt P33261). The test is described as follows: qHTS Assay for Inhibitors and Substrates of Cytochrome P450 2C19 (AID 899). Also: potency is read from the fitted curve at half-maximal effect; nearly all actives have a fitted effect of over 60% in size. The method in brief: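 Human CYP2C19 (5nM) with Luciferin-H EGE at 10uM (its KM) in 50mM KPO4 was preincubated with compound for 10 min at 37C. NADPH regeneration started a 60 min 37C reaction. Luciferin was read by luminescence, normalized to 57uM ketoconazole.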

The mark [20] stands for this setting: measured here: cell count channel max response.
Where [21] appears, read: measured here: lipid channel max response.

Inconclusive results are not listed. Calls of active or inactive are those of the source. Unless noted, calls follow the shape of the dose curve; as a rule, active = well fitted curve in the direction sought with a large enough effect; inconclusive = small, poorly fitted or top-dose-only effect, or another doubt; inactive = no such curve, though single readings can be large; an effect the other way counts as inactive or inconclusive.

Sequence of 3',5'-cyclic-AMP phosphodiesterase 4B (Homo sapiens) (Q07343 whole entry, looked up): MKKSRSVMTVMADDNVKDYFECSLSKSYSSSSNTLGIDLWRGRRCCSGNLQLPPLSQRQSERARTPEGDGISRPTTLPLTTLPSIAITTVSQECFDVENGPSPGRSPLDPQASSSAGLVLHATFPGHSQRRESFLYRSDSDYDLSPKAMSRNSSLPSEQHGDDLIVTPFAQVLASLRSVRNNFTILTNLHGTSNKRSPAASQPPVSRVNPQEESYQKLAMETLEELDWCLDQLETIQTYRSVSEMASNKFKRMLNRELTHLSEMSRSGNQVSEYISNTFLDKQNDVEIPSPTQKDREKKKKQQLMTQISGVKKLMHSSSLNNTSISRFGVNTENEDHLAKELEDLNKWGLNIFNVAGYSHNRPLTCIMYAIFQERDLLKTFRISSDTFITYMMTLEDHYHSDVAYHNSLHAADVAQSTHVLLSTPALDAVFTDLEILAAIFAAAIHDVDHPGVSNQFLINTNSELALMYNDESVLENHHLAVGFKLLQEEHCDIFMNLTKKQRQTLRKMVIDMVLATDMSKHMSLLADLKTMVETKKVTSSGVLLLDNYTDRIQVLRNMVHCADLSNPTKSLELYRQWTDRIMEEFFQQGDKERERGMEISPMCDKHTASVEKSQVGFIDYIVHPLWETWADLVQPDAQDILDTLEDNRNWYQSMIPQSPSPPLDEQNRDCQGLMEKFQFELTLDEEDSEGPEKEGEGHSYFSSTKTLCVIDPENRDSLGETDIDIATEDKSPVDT
Sequence of Ubiquitin carboxyl-terminal hydrolase 1 (Homo sapiens) (O94782 whole entry, looked up): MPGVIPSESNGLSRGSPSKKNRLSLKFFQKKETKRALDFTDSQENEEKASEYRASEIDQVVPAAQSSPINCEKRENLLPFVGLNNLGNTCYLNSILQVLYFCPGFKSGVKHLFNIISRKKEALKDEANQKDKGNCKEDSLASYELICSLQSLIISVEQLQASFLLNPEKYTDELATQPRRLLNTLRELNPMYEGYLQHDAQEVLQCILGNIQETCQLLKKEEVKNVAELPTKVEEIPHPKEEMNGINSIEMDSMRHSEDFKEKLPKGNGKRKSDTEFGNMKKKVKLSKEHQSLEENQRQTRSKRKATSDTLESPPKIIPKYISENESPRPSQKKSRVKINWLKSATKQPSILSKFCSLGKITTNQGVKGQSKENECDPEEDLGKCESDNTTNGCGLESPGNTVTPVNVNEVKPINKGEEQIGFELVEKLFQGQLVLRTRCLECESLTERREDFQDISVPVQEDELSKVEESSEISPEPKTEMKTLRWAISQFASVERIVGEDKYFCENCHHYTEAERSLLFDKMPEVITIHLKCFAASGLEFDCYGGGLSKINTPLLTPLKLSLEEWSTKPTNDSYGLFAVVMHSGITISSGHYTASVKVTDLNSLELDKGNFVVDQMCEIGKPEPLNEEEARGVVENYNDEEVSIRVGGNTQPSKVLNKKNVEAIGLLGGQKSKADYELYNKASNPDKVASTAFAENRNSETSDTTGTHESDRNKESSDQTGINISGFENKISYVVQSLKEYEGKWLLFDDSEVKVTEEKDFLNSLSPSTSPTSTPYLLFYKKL
Sequence of Cytochrome P450 2C9 (Homo sapiens) (P11712 whole entry, looked up): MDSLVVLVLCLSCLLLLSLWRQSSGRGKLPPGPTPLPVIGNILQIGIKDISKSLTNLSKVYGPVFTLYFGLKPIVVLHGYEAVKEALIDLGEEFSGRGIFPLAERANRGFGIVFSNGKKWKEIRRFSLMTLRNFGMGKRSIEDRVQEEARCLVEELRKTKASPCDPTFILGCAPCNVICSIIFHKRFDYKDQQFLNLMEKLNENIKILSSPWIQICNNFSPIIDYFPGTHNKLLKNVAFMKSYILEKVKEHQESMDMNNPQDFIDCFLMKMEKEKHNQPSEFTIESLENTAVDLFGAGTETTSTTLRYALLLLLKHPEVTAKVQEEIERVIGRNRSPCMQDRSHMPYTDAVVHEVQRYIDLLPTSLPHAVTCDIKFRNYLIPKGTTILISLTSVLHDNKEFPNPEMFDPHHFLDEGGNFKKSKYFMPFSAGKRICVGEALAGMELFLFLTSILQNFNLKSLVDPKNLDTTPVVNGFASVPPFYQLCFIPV

With `COc1cccc(Cn2c(=O)cnc3cncnc32)c1`, the Potency in test [1] was > 11.4 µM (inactive); in [3], 15.8 µM (active); in test [6], > 9.22 µM (inactive); in test [7], > 46 µM (inactive); in test [11], 15.8 µM (active); in test [12] it was 28.2 µM (active). The activity change, negative = inhibition was 13.8% (inactive) in test [2], -18.4% (inactive) in test [4] and 1.18% (inactive) in [10]. Further, the activity, negative = inhibition in [5] was -2.31% (inactive). For the same compound, the result in test [8] was inactive. In addition, the Potency entry in test [9], in test [13] and in test [14] was “inactive” throughout. Besides, the max response was 17.1% in [10] (setting [20]) and 17.8% in test [10] (setting [21]).
As for `Cn1cc(-c2nc3cncnc3n(Cc3ccc(F)cc3)c2=O)c2ccccc21`, the Potency in test [1] was > 11.4 µM (inactive); in [3], 1.26 µM (active); in test [6], > 9.22 µM (inactive); in [7] it was > 46 µM (inactive). The activity change, negative = inhibition is -19.3% (inactive) in test [2], -18.4% (inactive) in test [4] and 6.13% (inactive) in test [10]. The activity, negative = inhibition in test [5] is -7.96% (inactive). For the same compound, in test [8], the compound was classed as inactive. Besides, the max response in [10] (setting [20]) amounted to 15.3%; in [10] (setting [21]) it was 20.1%. The Potency result in test [11], in [15], in test [13] and in [14] was “inactive” throughout.
`CCNc1ncc2nc(C)c(=O)n(CCC#N)c2n1`: the Potency in test [1] was > 11.4 µM (inactive); in test [3] it was 12.6 µM (active); in test [6], > 9.22 µM (inactive); in [7], > 46 µM (inactive). Further, the activity change, negative = inhibition in test [2] is -5.37% (inactive); in test [4], 8.37% (inactive); in test [10], 3.22% (inactive). Also, the activity, negative = inhibition in [5] was -4.05% (inactive). In test [8], the outcome was inactive. For the same compound, the Potency result in test [16], in [11], in [15], in [13] and in test [14] was “inactive” throughout. Further, the max response was -0.74% in [10] (setting [20]) and 2.02% in [10] (setting [21]).
On to `O=c1c(CCc2ccccc2)nc2cncnc2n1Cc1ccc(F)cc1`, for which the Potency in test [1] was > 11.4 µM (inactive); in [3] it was 10 µM (active); in test [6], > 9.22 µM (inactive); in [7], > 46 µM (inactive); in [17], 7.94 µM (active); in test [18] it was 3.16 µM (active). For the same compound, in [19], the Potency was 6.31 µM (active). In addition, the activity change, negative = inhibition was -7.12% (inactive) in test [2], -3.47% (inactive) in test [4] and 5.86% (inactive) in [10]. Moreover, the activity, negative = inhibition in [5] is -6.1% (inactive). Moreover, the Potency result in [9], in [11], in test [12], in test [13] and in test [14] was “inactive” each time. For the same compound, the figures for the max response in test [10] (setting [20]) and in test [10] (setting [21]) were 18.7% and 23.1%, respectively.
Take `Cc1nc2cnc(Nc3ccccc3)nc2n(CCC#N)c1=O`: the Potency in test [1] is > 11.4 µM (inactive); in test [3] it was 0.631 µM (active); in test [6], > 9.22 µM (inactive); in test [7] it was > 46 µM (inactive). The activity change, negative = inhibition in [2] was -11.3% (inactive); in test [4], -3.1% (inactive); in [10], -7.58% (inactive). Further, the activity, negative = inhibition in test [5] is -19.6% (inactive). The compound was classed as inactive in [8]. The Potency result in test [16], in test [11], in test [15], in test [13] and in test [14] was “inactive” each time. Moreover, the max response was -11.1% in test [10] (setting [20]) and -20.1% in test [10] (setting [21]).
Consider `COCCn1c(=O)cnc2cnc(OC)nc21`, for which the results for the Potency in [1], in [6] and in test [7] were > 11.4 µM (inactive), > 9.22 µM (inactive) and > 46 µM (inactive), respectively. Also, the figures for the activity change, negative = inhibition in test [2], in [4] and in [10] were -9.59% (inactive), 1.87% (inactive) and 6.21% (inactive), respectively. The activity, negative = inhibition in test [5] was -10.3% (inactive). In addition, in test [8], the compound was classed as inactive. The Potency result in [16], in [11], in test [12], in [13] and in [14] was “inactive” in each case. Also, the max response in test [10] (setting [20]) turned out to be 19.3%; in test [10] (setting [21]), 24.8%.
